The record followed here is ChEMBL document CHEMBL3988442, “University of Dundee, Small-Polar-MMV Screening Library” (2021).

The target of experiment [1] is T1, Aspartate--tRNA(Asp/Asn) ligase (Mycobacterium tuberculosis (strain ATCC 25618 / H37Rv)) (UniProt P9WFW3). Further: in the data most compounds retested in dose-response had high values.
T1 sequence (whole entry): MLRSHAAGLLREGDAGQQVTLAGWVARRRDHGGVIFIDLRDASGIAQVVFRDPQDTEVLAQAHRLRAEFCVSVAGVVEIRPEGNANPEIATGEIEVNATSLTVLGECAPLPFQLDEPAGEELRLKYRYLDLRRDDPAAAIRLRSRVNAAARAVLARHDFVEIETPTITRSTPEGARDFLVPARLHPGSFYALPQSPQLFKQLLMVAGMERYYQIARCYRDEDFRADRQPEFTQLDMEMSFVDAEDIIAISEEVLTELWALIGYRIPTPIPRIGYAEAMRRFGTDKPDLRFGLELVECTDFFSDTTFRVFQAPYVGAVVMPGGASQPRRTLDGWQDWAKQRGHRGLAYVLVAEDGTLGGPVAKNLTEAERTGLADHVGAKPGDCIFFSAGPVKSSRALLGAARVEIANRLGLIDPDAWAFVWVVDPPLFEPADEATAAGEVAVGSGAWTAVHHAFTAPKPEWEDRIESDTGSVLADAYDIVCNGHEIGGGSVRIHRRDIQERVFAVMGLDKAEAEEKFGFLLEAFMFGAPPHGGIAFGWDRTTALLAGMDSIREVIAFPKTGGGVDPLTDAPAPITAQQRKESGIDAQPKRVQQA
The experiment can be described thus: Assay for Asp RNA synthetase-1 from Mycobacterium tuberculosis. Format: functional. Details: scale not given: direction of the effect not stated beside the values. The note with it: 30 µM.

Experiment [2] addresses Shiga toxin 2 (Escherichia coli O157:H7) (UniProt P09385+P09386). The experiment can be described thus: E. coli 0.157:H7 Shiga Toxin SOP - stx2 screening assay. The note with it: 30 µM. Format: functional. Details: scale not given: direction of the effect not stated beside the values.

As to `COC(=O)c1ccc(N2CCN(C(=O)c3ccncc3)C(C)C2)cc1` (stereo unspecified), the Percent Effect in experiment [1] was -2.26%; in experiment [2], -11.4%.
Turning to `c1cnn(CC2CN(Cc3nc(-c4ccsc4)no3)CCO2)c1` (stereo unspecified), the Percent Effect in experiment [1] was -2.68%; in experiment [2], 35%.
On to `O=C(NC1CCCN(c2ncccn2)C1)c1ccoc1` (stereo unspecified), for which the Percent Effect in experiment [1] is -4.64%; in experiment [2] it was -14.5%.
